Measurements reported in PubChem BioAssay (Tox21).
Values joined by “and” are separate entries in the source; they are usually repeats but may differ in a detail not shown here. Equal values may be shown once. Some compounds were tested as several samples or in several runs, with calls that do not always agree. Active and inactive are the calls of the source. A call without a number means that no potency is given here. Unless noted, calls come from the whole dose curve; as a rule, active = well fitted curve in the direction sought with a large enough effect in the repeat runs; inconclusive = weak or mixed curves; inactive = no such curve, though single readings can be large; an effect the other way counts as inactive or inconclusive.

Assays:
[1] = qHTS assay to identify small molecule antagonists of the glucocorticoid receptor (GR) signaling pathway - cell viability counter screen (AID 720693); note: nearly all actives have a fitted effect of over 55% in size
[2] = qHTS assay for identifying genotoxic compounds that show differential cytotoxicity against isogenic chicken DT40 cell lines with known DNA damage response pathways - Rev3 mutant cell line (AID 743014); note: nearly all actives have a fitted effect of over 55% in size; note: potency is the fitted concentration of half-maximal effect
[3] = qHTS assay for identifying genotoxic compounds that show differential cytotoxicity against isogenic chicken DT40 cell lines with known DNA damage response pathways - Rad54/Ku70 mutant cell line (AID 743015); note: nearly all actives have a fitted effect of over 60% in size; note: potency is the fitted concentration of half-maximal effect
[4] = qHTS assay to identify small molecule antagonists of the androgen receptor (AR) signaling pathway using the MDA cell line - cell viability counter screen (AID 743041; note: nearly all actives have a fitted effect of over 45% in size)
How it was run: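 R1881-driven MDA-kb2 AR-luc cells, 3,000/well, were dosed with library compounds for 16 h; cell health came from CellTiter-Fluor fluorescence in the reporter wells.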

[5] = qHTS assay to identify small molecule antagonists of the thyroid receptor (TR) signaling pathway - cell viability counter screen (AID 743064); note: nearly all actives have a fitted effect of over 50% in size; note: potency is the fitted concentration of half-maximal effect
How it was run: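 GH3.TRE-Luc cells, 4 h pre-plating; cpd + T3 1 nM final; 37 °C 23.5 h; CellTiter-Fluor 30 min; fluorescence read.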

[6] = qHTS assay to identify small molecule antagonists of the thyroid receptor (TR) signaling pathway (AID 743065); note: nearly all actives have a fitted effect of over 55% in size; note: potency is the fitted concentration of half-maximal effect
How it was run: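 Antagonism measured as loss of luciferase signal in GH3 cells stably carrying a TRE-luciferase reporter, co-treated with compound and T3 (1 nM final) for 23.5 h at 37 C. Viability was read in the same well by CellTiter-Fluor.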

[7] = tested on: thyroid hormone receptor (rat, GH3 cells); experiment: qHTS assay to identify small molecule agonists of the thyroid receptor (TR) signaling pathway (AID 743066; calls by dose curve)
[8] = target: Estrogen receptor (Homo sapiens) (UniProt P03372); experiment: qHTS assay to identify small molecule antagonists of the estrogen receptor alpha (ER-alpha) signaling pathway (AID 743069; active = well fitted curve in the direction sought with a large enough effect in the signal ratio in the repeat runs, not every such curve was filed as active; inconclusive = weak or mixed curves, or effect the other way; inactive = no such curve, though single readings can be large or run the other way; the % refers to the signal ratio; note: potency is the fitted concentration of half-maximal effect)
How it was run: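 Compound effects are measured against 17beta-estradiol stimulation in HEK293 cells with a UAS-controlled beta-lactamase reporter for ER-alpha. Exposure lasts 18 hr at 37C; LiveBLAzer B/G FRET substrate follows for 2 hr at room temperature.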

[9] = qHTS assay to identify small molecule antagonists of the estrogen receptor alpha (ER-alpha) signaling pathway - cell viability counter screen (AID 743074; calls by dose curve;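 note: HEK293 cells carrying ER-alpha-UAS-bla reporter stimulated with 17beta-estradiol; nearly all actives have a fitted effect of over 45% in size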)
[10] = target: Estrogen receptor (Homo sapiens) (UniProt P03372); experiment: qHTS assay to identify small molecule agonists of the estrogen receptor alpha (ER-alpha) signaling pathway (AID 743075; calls by dose curve; note: potency is the fitted concentration of half-maximal effect)
[11] = target: Aromatase (Homo sapiens) (UniProt P11511); experiment: qHTS assay to identify aromatase inhibitors (AID 743083); note: nearly all actives have a fitted effect of over 55% in size; note: potency is the fitted concentration of half-maximal effect
[12] = qHTS assay to identify small molecule antagonists of the androgen receptor (AR) signaling pathway - cell viability counter screen (AID 743033; note: nearly all actives have a fitted effect of over 45% in size)
[13] = qHTS assay to identify small molecule antagonists of the estrogen receptor alpha (ER-alpha) signaling pathway using the BG1 cell line - cell viability counter screen (AID 743081);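 note: compound given together with 17beta-estradiol as the ER stimulus; nearly all actives have a fitted effect of over 45% in size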
[14] = target: Estrogen receptor (Homo sapiens) (UniProt P03372); experiment: qHTS assay to identify small molecule agonists of the estrogen receptor alpha (ER-alpha) signaling pathway using the BG1 cell line (AID 743079); settings: BG1Luc4E2 cells, ERE-luciferase agonist, 22 h; activation: at 70.3 µM (top of the series); note: nearly all actives have a fitted effect of over 20% in size
[15] = qHTS assay to identify small molecule antagonists of the estrogen receptor alpha (ER-alpha) signaling pathway using the BG1 cell line (AID 743080; calls by dose curve;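 note: BG1 cells stimulated with 17beta-estradiol alongside compound; nearly all actives have a fitted effect of over 25% in size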; note: potency is the fitted concentration of half-maximal effect)
How it was run: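 BG1-Luc-4E2 cells (endogenous full-length ER-alpha, stable 4×ERE-luciferase) were starved 5 days in phenol-red-free medium with 10% charcoal-stripped FBS, plated 24 h, then given compound plus 17beta-estradiol for 21.5 h at 37 C; ONE-Glo luminescence read after 30 min.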

[16] = target: Androgen receptor (Homo sapiens) (UniProt P10275); experiment: qHTS assay to identify small molecule antagonists of the androgen receptor (AR) signaling pathway (AID 743035; active = well fitted inhibition curve with a large enough effect in the signal ratio in the repeat runs, not every such curve was filed as active; inconclusive = weak or mixed curves, or effect the other way; inactive = no such curve, though single readings can be large or run the other way; the % refers to the signal ratio)
How it was run: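 Beta-lactamase FRET read (2 h RT incubation with LiveBLAzer B/G) following 16 h of compound plus R1881 treatment of AR-UAS-bla HEK293 cells, which had been pre-incubated 4 h at 37C.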

[17] = target: Androgen receptor (Homo sapiens) (UniProt P10275); experiment: qHTS assay to identify small molecule agonists of the androgen receptor (AR) signaling pathway (AID 743036; active = well fitted activation curve with a large enough effect in the signal ratio in the repeat runs, with a control signal flat, not every such curve was filed as active; inconclusive = weak or mixed curves, or effect the other way; inactive = no such curve, though single readings can be large or run the other way; the % refers to the signal ratio)
How it was run: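 AR-bla HEK293 cells, 2,000/well; 4 h preincubation 37C/5% CO2; compound (DMSO) 16 h at 37C; LiveBLAzer B/G FRET substrate 2 h RT; fluorescence intensity read-out.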

[18] = target: Androgen receptor (Homo sapiens) (UniProt P10275); experiment: qHTS assay to identify small molecule agonists of the androgen receptor (AR) signaling pathway using the MDA cell line (AID 743040; note: nearly all actives have a fitted effect of over 20% in size)
How it was run: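 After a 5 h incubation at 37C and 0% CO2, MDA-kb2 reporter cells were dosed with compounds in DMSO and kept 16 h under the same conditions. Luciferase activity was then read as luminescence with ONE-Glo.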

[19] = target: Androgen receptor (Homo sapiens) (UniProt P10275); experiment: qHTS assay to identify small molecule antagonists of the androgen receptor (AR) signaling pathway using the MDA cell line (AID 743042; note: nearly all actives have a fitted effect of over 55% in size)
How it was run: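 Antagonist mode: compounds plus R1881 agonist added to MDA-kb2 AR-luc cells, incubated 16 h at 37C. Luciferase reporter luminescence quantified, with multiplexed CellTiter-Fluor readout for cell viability.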

Androgen receptor (Homo sapiens), sequence (P10275 whole entry, looked up): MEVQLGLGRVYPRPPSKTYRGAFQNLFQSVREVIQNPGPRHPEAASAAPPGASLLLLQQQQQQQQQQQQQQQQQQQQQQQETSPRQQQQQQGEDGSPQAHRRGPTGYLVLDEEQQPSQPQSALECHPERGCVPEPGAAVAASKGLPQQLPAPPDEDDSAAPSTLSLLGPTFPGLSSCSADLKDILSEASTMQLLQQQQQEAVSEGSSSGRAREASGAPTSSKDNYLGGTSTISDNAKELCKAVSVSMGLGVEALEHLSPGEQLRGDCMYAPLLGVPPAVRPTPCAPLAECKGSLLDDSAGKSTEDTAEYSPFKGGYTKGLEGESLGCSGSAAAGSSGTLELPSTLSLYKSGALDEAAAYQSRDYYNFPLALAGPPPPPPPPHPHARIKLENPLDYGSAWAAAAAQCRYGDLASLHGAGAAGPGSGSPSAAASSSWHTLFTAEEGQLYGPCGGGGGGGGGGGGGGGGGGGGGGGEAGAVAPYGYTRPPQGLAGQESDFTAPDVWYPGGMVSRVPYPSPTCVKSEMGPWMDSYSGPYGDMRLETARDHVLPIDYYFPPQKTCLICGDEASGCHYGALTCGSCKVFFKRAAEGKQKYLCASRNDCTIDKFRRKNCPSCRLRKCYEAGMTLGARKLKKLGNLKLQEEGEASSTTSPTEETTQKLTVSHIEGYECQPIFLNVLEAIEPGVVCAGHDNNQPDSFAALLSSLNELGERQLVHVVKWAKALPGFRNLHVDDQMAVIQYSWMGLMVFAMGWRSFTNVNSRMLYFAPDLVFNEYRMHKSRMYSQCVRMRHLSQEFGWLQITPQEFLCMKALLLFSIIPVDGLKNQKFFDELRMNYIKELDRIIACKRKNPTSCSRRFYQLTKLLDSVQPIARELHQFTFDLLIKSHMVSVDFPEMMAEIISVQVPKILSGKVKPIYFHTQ
Aromatase (Homo sapiens), sequence (P11511 whole entry, looked up): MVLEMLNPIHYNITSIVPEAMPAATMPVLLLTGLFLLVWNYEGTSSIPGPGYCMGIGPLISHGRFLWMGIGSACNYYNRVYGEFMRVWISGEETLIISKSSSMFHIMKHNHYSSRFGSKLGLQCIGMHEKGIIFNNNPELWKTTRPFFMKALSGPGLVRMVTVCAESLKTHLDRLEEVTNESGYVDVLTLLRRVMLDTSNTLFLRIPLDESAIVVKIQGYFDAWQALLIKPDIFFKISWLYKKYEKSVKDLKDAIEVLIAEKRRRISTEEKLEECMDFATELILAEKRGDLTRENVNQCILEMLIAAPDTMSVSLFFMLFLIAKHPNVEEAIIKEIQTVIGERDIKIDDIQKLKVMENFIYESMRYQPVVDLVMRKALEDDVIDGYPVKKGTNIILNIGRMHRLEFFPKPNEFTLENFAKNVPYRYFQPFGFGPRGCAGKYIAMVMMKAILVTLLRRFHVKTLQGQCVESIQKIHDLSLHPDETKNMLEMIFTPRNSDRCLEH
Estrogen receptor (Homo sapiens), sequence (P03372 whole entry, looked up): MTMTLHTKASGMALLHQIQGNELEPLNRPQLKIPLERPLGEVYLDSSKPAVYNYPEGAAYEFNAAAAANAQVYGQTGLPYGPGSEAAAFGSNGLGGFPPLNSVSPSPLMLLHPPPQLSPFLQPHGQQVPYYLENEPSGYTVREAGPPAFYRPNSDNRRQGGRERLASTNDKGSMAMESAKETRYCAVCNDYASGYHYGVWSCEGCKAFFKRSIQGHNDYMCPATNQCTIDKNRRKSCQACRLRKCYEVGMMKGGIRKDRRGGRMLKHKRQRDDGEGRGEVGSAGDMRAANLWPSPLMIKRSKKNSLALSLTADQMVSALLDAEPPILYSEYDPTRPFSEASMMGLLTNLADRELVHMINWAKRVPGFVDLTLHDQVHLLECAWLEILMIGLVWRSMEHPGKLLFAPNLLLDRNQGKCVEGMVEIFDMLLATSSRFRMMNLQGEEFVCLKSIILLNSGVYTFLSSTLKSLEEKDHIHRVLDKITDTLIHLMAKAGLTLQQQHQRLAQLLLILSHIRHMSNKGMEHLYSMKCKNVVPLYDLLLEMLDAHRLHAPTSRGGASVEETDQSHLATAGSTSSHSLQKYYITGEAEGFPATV

Row | SMILES | Potency [1] | Potency [2] | Potency [3] | Potency [4] | Potency [5] | Potency [6] | Potency [7] | Potency [8] | Potency [9] | Potency [10] | Potency [11] | Potency [12] | Potency [13] | Potency [14] | Potency [15] | Potency [16] | outcome [17] | outcome [18] | Potency [19]
1 | CCC[CH2][Sn]([CH2]CCC)([O]C(C)=O)[O]C(C)=O | inactive | 30.9 µM (active) | 30.9 µM (active) | inactive | 19.5 µM (active) | 3.89 µM (active) | inactive | 31.2 µM [inconclusive] (active) | inactive | inactive | 15.5 µM (active) | – | – | – | – | – | – | – | –
2 | CCCCn1cc[n+](C)c1.[Cl][Fe-]([Cl])([Cl])[Cl] | inactive | inactive | – | inactive | inactive | inactive | inactive | – | inactive | – | inactive | inactive | inactive | – | – | – | – | – | –
3 | Cc1cc2c3c(c1)C(c1ccccc1)=N[C@@H](NC(=O)c1ccncc1)C(=O)N3CC2 | inactive | 61.1 µM (active) | – | – | inactive | 24.3 µM (active) | inactive | inactive | – | inactive | inactive | – | – | inactive | inactive | – | – | – | –
4 | Cc1ccc2cc3c(ccc4ccccc43)c3c2c1CC3 | inactive | inactive | inactive | – | – | – | – | inactive | inactive | 6.18 µM [activator] (active) | – | inactive | inactive | – | 0.546 µM (active) | – | – | – | –
5 | Clc1ccc(C2(Cn3cncn3)OCCO2)c(Cl)c1 | inactive | 30.6 µM (active) | inactive and 61.1 µM (active) | inactive | inactive | – | – | inactive | inactive | inactive | inactive | inactive | inactive | inactive | inactive | – | – | – | –
6 | CCN(CC)CCc1c[nH]c2ccccc12 | inactive | – | inactive | – | – | – | inactive | inactive | inactive | inactive | – | inactive | inactive | inactive | inactive | – | – | – | –
7 | CC(=O)[O-].CC(=O)[O-].CC(=O)[O-].[Cr+3] | inactive | – | 19.3 µM (active) | inactive | 54.3 µM (active) | – | inactive | – | inactive | – | – | inactive | inactive | – | – | – | – | – | –
8 | O=Cc1ccccc1 | inactive | inactive | inactive | – | inactive | inactive | inactive | – | inactive | – | – | inactive | inactive | – | – | – | – | – | –
9 | O=C(N[C@H]1N=C(c2ccccc2F)c2cccc3c2N(CC3)C1=O)c1cc2ccccc2[nH]1 | inactive | – | 29.8 µM (active) | inactive | – | 5.96 µM (active) | inactive | – | – | – | inactive | inactive | inactive | – | – | – | – | – | –
10 | CCOP(=S)(OCC)Oc1cc(C)nc(N(CC)CC)n1 | inactive | 27.3 µM (active) | 27.3 µM (active) | inactive | inactive | – | inactive | – | – | inactive | – | – | inactive | – | 34.4 µM (active) | inactive | inactive | inactive | inactive
11 | COP(=O)(OC)Oc1ccc([N+](=O)[O-])cc1 | inactive | 61.1 µM (active) | inactive | – | inactive | inactive | inactive | – | – | inactive | 34.4 µM (active) | inactive | inactive | inactive | inactive | – | – | – | –
12 | Oc1cc(Cl)cc(Cl)c1 | inactive | 61.8 µM (active) | 61.8 µM (active) | – | inactive | – | inactive | – | inactive | inactive | – | – | inactive | inactive | inactive | – | – | – | –
13 | N#Cc1ccc(N(CC(N)=O)CC(F)(F)F)cc1C(F)(F)F | inactive | inactive | – | – | inactive | inactive | inactive | inactive | inactive | inactive | inactive | inactive | inactive | inactive | inactive | – | – | – | –
14 | N#Cc1c2ccccc2cc2ccccc12 | inactive | – | inactive | inactive | – | inactive | inactive | – | inactive | – | inactive | inactive | – | – | – | – | – | inactive | inactive
15 | CC(C)[C@@H](Nc1ccc(C(F)(F)F)cc1Cl)C(=O)OC(C#N)c1cccc(Oc2ccccc2)c1 (some centres not stated) | inactive | – | inactive | inactive | inactive | inactive | inactive | inactive | inactive | – | inactive | inactive | inactive | inactive | inactive | – | – | – | –
16 | CCCN | inactive | inactive | inactive | inactive | inactive | – | – | – | inactive | – | inactive | inactive | inactive | – | – | – | – | – | –
17 | COC(=O)C(C)N(C(=O)c1ccco1)c1c(C)cccc1C (configuration not stated) | inactive | 54.4 µM (active) | – | inactive | – | inactive | inactive | inactive | inactive | inactive | inactive | inactive | inactive | inactive | – | – | – | – | –
18 | Cc1cccc(Cc2cnc[nH]2)c1C | inactive | – | inactive | inactive | inactive | inactive | inactive | inactive | – | inactive | – | inactive | inactive | inactive | inactive | – | – | – | –
